In PubChem BioAssay:
Calls of active or inactive are those of the source.

Tests used:
[1] = test system: Plasmodium falciparum Sir2 (PF13_0152, Sir2A); assay: Plasmodium falciparum Sir2A binding compounds – biochemical, small-molecule microarray, 635 nm fluorescence, primary screen (AID 1098); conditions: fluorescence 635 nm, higher = more signal;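 further: score merges spot fluorescence intensity with its signal-to-noise ratio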
[2] = probe aDKK1 binding to arrayed compounds – biochemical, biotinylated probe, 635/667 nm fluorescence, primary screen (AID 1099); conditions: small-molecule microarray, higher = more signal;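 further: score merges 667nm spot fluorescence with signal to noise across triplicate slides; reference of the scale not given here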
[3] = probe aCHRDL2 binding to arrayed compounds – biochemical, biotinylated probe, 635/667 nm fluorescence, primary screen (AID 1100); conditions: small-molecule microarray, higher = more signal
[4] = change in splice reporter luminescence, either direction, cell-based, HEK293, spliceosome inhibition project, primary screen (AID 1101); conditions: HEK293 splicing luciferase reporter, 24 h, higher = more signal, called active from +8 up or from −8 down;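 further: HEK293 cells carrying a splicing-competent luciferase reporter gene; test concentration not given here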
[5] = target: Fibroblast growth factor 10 (Homo sapiens) (UniProt O15520); assay: compounds binding fibroblast growth factor 10 – biochemical, small-molecule microarray, 635 nm fluorescence, primary screen (AID 1102); conditions: FGF10 binding, fluorescence 635 nm, higher = more signal
[6] = test system: glycogen synthase kinase-3 (GSK3A per assay name; protocol says GSK3B); assay: compounds binding glycogen synthase kinase-3 – biochemical, small-molecule microarray, 635 nm fluorescence, GSK3A, primary screen (AID 1103); conditions: fluorescence 635 nm, higher = more signal; further: the record names both GSK3A and GSK3B
[7] = target: Epidermal growth factor receptor (Homo sapiens) (UniProt P00533); assay: compounds binding epidermal growth factor receptor – biochemical, small-molecule microarray, 635 nm fluorescence, primary screen (AID 1104); conditions: EGFR binding, higher = more signal;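 further: score merges 667 nm emission intensity with spot signal to noise over triplicate slides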
[8] = target: Follistatin-related protein 3 (Homo sapiens) (UniProt O95633); assay: compounds binding follistatin-related protein 3 – biochemical, small-molecule microarray, 635 nm fluorescence, primary screen (AID 1105); conditions: FSTL3 binding, higher = more signal;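 further: score merges emission near 667 nm and signal to noise per printed spot across three slides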
[9] = target: Dickkopf-related protein 1 (Homo sapiens) (UniProt O94907); assay: small molecules binding DKK1 protein – biochemical, small-molecule microarray, 635 nm fluorescence scan, primary screen (AID 1106); conditions: higher = more signal;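 further: score merges emission near 667 nm with signal to noise over three replicate slides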
[10] = test system: Inhibin beta A chain (activin A); assay: small molecules binding activin A – biochemical, small-molecule microarray, 635 nm fluorescence scan, primary screen (AID 1107); conditions: INHBA, higher = more signal;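 further: mouse activin A protein probed at 4.33 µg/mL on printed slides; score merges bound-protein fluorescence near 667 nm with spot signal-to-noise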

Sequence of Fibroblast growth factor 10 (Homo sapiens) (O15520 whole entry, looked up): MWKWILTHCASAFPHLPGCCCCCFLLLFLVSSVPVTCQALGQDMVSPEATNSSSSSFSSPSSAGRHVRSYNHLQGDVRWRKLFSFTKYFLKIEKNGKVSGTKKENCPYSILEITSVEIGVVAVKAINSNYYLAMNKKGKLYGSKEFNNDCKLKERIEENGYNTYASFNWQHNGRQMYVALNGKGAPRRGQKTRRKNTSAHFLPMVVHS
Sequence of Dickkopf-related protein 1 (Homo sapiens) (O94907 whole entry, looked up): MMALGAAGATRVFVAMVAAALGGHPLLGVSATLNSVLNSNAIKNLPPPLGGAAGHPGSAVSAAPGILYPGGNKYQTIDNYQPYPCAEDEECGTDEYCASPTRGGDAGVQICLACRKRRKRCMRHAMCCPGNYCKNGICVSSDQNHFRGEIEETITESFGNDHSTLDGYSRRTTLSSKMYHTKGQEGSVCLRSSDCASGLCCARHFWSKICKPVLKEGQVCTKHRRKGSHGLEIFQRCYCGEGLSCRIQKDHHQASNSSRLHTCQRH
Sequence of Epidermal growth factor receptor (Homo sapiens) (P00533 whole entry, looked up): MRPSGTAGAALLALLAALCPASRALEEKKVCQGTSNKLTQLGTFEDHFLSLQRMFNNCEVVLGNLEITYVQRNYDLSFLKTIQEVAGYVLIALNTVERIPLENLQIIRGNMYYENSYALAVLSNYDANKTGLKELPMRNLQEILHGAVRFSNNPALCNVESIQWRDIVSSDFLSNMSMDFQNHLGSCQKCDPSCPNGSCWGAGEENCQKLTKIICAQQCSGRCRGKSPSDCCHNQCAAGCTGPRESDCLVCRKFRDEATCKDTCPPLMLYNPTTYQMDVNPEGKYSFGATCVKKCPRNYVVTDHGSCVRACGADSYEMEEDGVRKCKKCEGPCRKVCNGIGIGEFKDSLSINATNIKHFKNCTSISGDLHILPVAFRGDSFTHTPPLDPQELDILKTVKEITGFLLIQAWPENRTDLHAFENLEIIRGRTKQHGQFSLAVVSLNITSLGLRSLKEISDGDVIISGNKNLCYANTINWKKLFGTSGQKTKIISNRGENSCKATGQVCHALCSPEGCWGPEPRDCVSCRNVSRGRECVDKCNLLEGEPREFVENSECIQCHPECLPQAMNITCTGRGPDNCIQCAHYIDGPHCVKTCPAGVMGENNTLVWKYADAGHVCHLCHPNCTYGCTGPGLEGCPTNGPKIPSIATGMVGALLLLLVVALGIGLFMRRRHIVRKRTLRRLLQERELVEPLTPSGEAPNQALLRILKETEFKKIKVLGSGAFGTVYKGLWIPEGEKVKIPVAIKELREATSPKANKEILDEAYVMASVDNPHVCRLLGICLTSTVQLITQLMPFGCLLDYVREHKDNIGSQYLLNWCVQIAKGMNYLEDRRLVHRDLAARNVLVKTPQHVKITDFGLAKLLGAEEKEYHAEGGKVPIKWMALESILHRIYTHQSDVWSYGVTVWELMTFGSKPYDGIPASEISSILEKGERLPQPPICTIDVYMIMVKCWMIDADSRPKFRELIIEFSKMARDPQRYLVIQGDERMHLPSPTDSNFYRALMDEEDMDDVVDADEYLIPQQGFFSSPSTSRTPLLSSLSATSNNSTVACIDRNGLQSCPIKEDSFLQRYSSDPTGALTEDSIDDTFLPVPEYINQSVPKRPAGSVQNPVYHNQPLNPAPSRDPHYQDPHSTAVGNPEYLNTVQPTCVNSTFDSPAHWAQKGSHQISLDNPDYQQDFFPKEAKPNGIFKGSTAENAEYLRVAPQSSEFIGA
Sequence of Follistatin-related protein 3 (Homo sapiens) (O95633 whole entry, looked up): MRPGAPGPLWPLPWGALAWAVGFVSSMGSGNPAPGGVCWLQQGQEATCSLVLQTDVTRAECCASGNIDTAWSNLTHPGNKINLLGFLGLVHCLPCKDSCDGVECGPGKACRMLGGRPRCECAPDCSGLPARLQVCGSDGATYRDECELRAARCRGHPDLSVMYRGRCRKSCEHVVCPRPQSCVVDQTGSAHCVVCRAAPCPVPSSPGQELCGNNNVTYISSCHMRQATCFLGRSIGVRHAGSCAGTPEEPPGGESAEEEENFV

SMILES	composite z-score [1]	composite z-score [2]	composite z-score [3]	z-score [4]	composite z-score [5]	composite z-score [6]	composite z-score [7]	composite z-score [8]	composite z-score [9]	composite z-score [10]
CCOC(=O)C1=CC[C@@H](c2cccc(Cl)c2)N(S(=O)(=O)c2ccc(C)cc2)[C@H]1c1ccc(C#N)cc1	1.06	0.855	0.252	-0.201 (inactive)	0.841	1.32	0.36	1.41	0.49	0.582
C=CC[C@@]1(C(=O)OC)N=C(c2ccc(OCCCO)cc2)O[C@@H]1c1ccccc1CN=[N+]=[N-]	1.55	-0.0877	0.892	-1.54 (inactive)	-0.216	-0.215	-0.328	0.201	-0.231	1.15
COCCOC(=O)N1C(=O)[C@@]2(c3cc(C#CCC(C(=O)OC)C(=O)OC)ccc31)[C@H](c1ccc(OCCO)cc1)N1[C@H](c3ccccc3)[C@H](c3ccccc3)OC(=O)[C@H]1[C@@H]2C(=O)NC[C@H](O)c1ccccc1	1.52	-0.405	-0.189	0.0782 (inactive)	1.5	1.3	0.586	1.29	0.356	0.094
COc1ccc([Si](C)(C)[C@@H]2[C@@H](CCO)O[C@]3(C(=O)N(Cc4ccc(N5C(=O)c6cccc7cccc5c67)cc4)c4ccccc43)[C@H]2C)cc1	1.03	0.0129	0.598	-1.11 (inactive)	-0.66	-0.445	-1.13	-0.66	-0.674	-0.194
CN(C)CCCCCCNC(=O)[C@@H]1C[C@@H]2C(=O)N[C@@H](Cc3ccccc3)C(=O)N2[C@@H]1c1cccc(OCCO)c1	1.12	0.182	0.635	-0.326 (inactive)	0.393	1.31	0.464	0.721	0.872	0.728
CCN(CC)c1ccc(N2CC=CC34O[C@@H]5/C=C\CCCOC(=O)C5[C@H]3C(=O)N(CCCO)[C@@H]4C2=O)cc1 (stereo not given in full)	1.47	-0.136	0.808	0.821 (inactive)	-1.04	-0.422	-1.48	-0.88	-1.75	-0.222
COC(=O)c1c(CC[C@@H](CO)NC(=O)Nc2ncn[nH]2)oc(C(=O)Cc2ccccc2)c1C(=O)OC	0.0638	0.0272	-0.0621	0.801 (inactive)	1.08	0.938	0.596	1.01	0.957	0.616
CC(C)NC(=O)[C@@H]1c2ccccc2C(=O)N(C2CCCCC2)[C@H]1c1ccc(CO)cc1	0.576	0.678	0.919	0.0672 (inactive)	0.902	0.889	0.101	0.28	-0.161	0.445
CC(=O)NCCCC[C@@H]1NC(=O)[C@@H]2C[C@H](C(=O)NCCCCCC[N+](C)(C)C)[C@H](c3cccc(OCCO)c3)N2C1=O	1.13	-0.145	-0.0962	-0.0513 (inactive)	1.23	1.27	0.341	1.25	1.45	0.811
CCCC[C@H]1OB(O)C[C@H]2C1=C(C)Cn1c(=O)n(-c3ccccc3)c(=O)n12	0.161	-0.291	-0.67	-0.293 (inactive)	0.49	0.37	0.512	0.662	0.779	0.255
COc1ccccc1CN1C(=O)c2ccccc2[C@](Cc2ccccc2I)(C(=O)NCc2ccccc2)[C@@H]1c1ccc(CO)cc1	0.17	0.131	0.875	0.164 (inactive)	0.184	-0.0893	-0.593	-0.457	-0.341	0.9
COC(=O)[C@@]1(Cc2ccc(F)cc2)[C@H]2c3cc(C(=O)N(C)C)n(CCc4c[nH]c5ccc(OC)cc45)c3C[C@H]2CN1C(=O)c1ccccc1	-0.138	1.76	1.31	-2.71 (inactive)	-0.162	0.27	-0.446	-0.108	-1.73	0.812
C=C(CCCC)/C(=C/C[C@@H](OC(=O)c1ccncc1)c1ccc(CO)o1)c1cc(C(=O)OC)ccc1OC	1.5	0.0296	-0.363	0.674 (inactive)	0.833	1.31	0.669	1.03	0.744	0.775
O=C1C2C=CC(C(O)c3cccc4ccccc34)N(n3cnnc3)C2C(=O)N1Cc1ccccc1 (stereo not given)	0.161	1.72	0.8	0.228 (inactive)	0.975	-0.181	0.402	0.529	-0.13	0.668
O=C1C2C=CC(C(O)c3ccccn3)N(Nc3ccccc3F)C2C(=O)N1c1ccccc1 (stereo not given)	0.205	0.19	0.461	-0.0196 (inactive)	0.0698	-0.0392	0.0563	-0.0532	0.124	0.926
CC(C)NC(=O)[C@@]1(c2ccc([N+](=O)[O-])cc2)CC(=O)N(C(C)C)[C@@H]1c1ccc(CO)cc1	-0.277	-0.247	1.07	-0.64 (inactive)	-0.907	-0.153	-0.761	-0.867	-1.56	-1.45
NC(=O)NCC#Cc1ccc2c(c1)[C@]1(C(=O)N2)[C@H](c2ccc(O)cc2)N2[C@H](c3ccccc3)[C@H](c3ccccc3)OC(=O)[C@H]2[C@@H]1C(=O)N1CCN(c2ncccn2)CC1	0.681	0.337	0.372	-0.0492 (inactive)	0.602	-0.398	-0.232	-0.483	-0.122	0.862
